Compound activity (PubChem BioAssay)
ALDH1A1 inh – qHTS Assay for Inhibitors of Aldehyde Dehydrogenase 1 (ALDH1A1) | 7.3% of 220,000 active | Aldehyde dehydrogenase 1A1 (Homo sapiens), P00352 | Purified ALDH1A1, NADH fluorescence, propionaldehyde substrate | AID 1030, 2008 | Potency, µM (highest dose often 75.3 µM), without a hit: top-dose activity, negative = inhibition, actives largely listed as inhibitors; active = well fitted inhibition curve with a large enough effect, not every such curve was filed as active; inconclusive = small, poorly fitted or top-dose-only effect, or another doubt; inactive = no such curve, though single readings can be large or run the other way;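 note: potency is the fitted concentration of half-maximal effect; plate controls were no enzyme wells and a reference inhibitor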
Target sequence (P00352 whole entry, looked up): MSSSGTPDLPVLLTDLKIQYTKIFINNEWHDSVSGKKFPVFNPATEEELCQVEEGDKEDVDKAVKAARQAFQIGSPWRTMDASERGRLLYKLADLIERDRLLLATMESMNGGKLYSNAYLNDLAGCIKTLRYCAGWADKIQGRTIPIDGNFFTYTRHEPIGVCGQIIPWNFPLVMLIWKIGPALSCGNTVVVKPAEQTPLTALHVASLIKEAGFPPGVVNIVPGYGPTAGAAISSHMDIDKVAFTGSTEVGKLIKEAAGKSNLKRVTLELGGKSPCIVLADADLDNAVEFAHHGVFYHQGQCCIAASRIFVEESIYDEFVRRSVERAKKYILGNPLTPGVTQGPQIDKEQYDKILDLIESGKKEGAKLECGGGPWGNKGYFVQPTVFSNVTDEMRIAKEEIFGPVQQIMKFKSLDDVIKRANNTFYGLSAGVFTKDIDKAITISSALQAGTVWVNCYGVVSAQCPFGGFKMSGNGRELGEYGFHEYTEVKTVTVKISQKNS
LMNA splice mod – qHTS Assay for Modulators of Lamin A Splicing. HeLa LMNA splicing GFP/RFP minigene ratio, 48 h. Potency, µM (doses to about 46.1 µM), inactives show at the top dose ratio change, negative = inhibition, hits mostly inhibitors. 0.01% of 200,000 active. AID 1487, 2009; active = well fitted inhibition curve with a large enough effect in the signal ratio, with a control signal flat, not every such curve was filed as active; inconclusive = small, poorly fitted or top-dose-only effect, or effect the other way, or a change in a side signal; the % refers to the signal ratio; note: potency is the fitted concentration of half-maximal effect; % is set by controls: 0 for no effect and ±100 for the full control effect
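Read-out is the ratio of GFP to DsRed2 object intensity, acquired by 488 nm laser-scanning cytometry on HeLa lamin A-EGFP minigene reporter cells. Compound incubation 48 hrs at 37 °C in Opti-MEM with 2% FBS; DMSO 0.5% final.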
miR-21 reporter – qHTS Assay for Modulators of miRNAs and/orActivators of miR-21 | HeLa miR-21 FLuc reporter, luciferase, 48 h | Potency, µM (top dose mostly 38.3 µM), inactives show at the highest dose activity change, positive = activation, hits mostly activators | 340,000 tested, under 10 active | AID 2288, 2010;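 note: % of control where 0% means no effect; miR-21 action dims this reporter so a rising signal means less miR-21 action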
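HeLa miR-21-FLuc reporter line, endogenous miR-21; 2000 cells/well in DMEM/10% FBS; compound titration up to ~40uM final, 48 h, 37 degree Celsius; luciferase detection reagent, 15 min lysis, CCD luminescence.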
JMJD2E inh – qHTS Assay for Inhibitors of Human Jumonji Domain Containing 2E (JMJD2E) | Lysine-specific demethylase 4E (Homo sapiens), B2RXH2 | 1.6% of 230,000 active | Potency, µM (titrated, usually from 57.1 µM), without a hit: top-dose activity change, negative = inhibition, most hits filed as inhibitors | JMJD2E catalytic domain, FDH-coupled NADH fluorescence (FDH is formaldehyde dehydrogenase);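 note: potency is the fitted concentration of half-maximal effect; 0% = wells with enzyme and -100% = buffer wells without enzyme; nearly all actives have a fitted effect of over 50% in size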
Sfp inh – qHTS Assay for Inhibitors of Bacillus subtilis Sfp phosphopantetheinyl transferase (PPTase). Biochemical Sfp PPTase activity, qHTS. 4'-phosphopantetheinyl transferase ffp (Bacillus subtilis), Q9F4F7. 3.5% of 310,000 active. Potency, µM, without a hit: largest response in the series, negative = inhibition, usual class: inhibitors;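 note: the enzyme is Sfp with the accession as filed and its product quenches rhodamine fluorescence; potency is the fitted concentration of half-maximal effect; 0% = enzyme reaction without inhibitor and -100% = no enzyme wells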
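Buffer: 50 mM Hepes-Na pH 7.6, 10 mM MgCl2, 0.01% Nonidet P-40, 0.01% BSA. Enzyme 15 nM, pre-exposed to compound 15 min; substrates then added and fluorescence change tracked over 30 min.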
G9a inh – qHTS Assay for Inhibitors of Histone Lysine Methyltransferase G9a; Histone-lysine N-methyltransferase EHMT2 (Homo sapiens), Q96KQ7; G9a H3K9 monomethylation, AlphaScreen, 2 h; Potency, µM (highest dose often 102 µM), for inactives: at the top dose activity, negative = inhibition, actives largely listed as inhibitors; 8.8% of 350,000 active; note: potency is the fitted concentration of half-maximal effect; % is set by controls: 0 for no effect and ±100 for the full control effect; nearly all actives have a fitted effect of over 75% in size
Target sequence (Q96KQ7 913-1193 limits assumed): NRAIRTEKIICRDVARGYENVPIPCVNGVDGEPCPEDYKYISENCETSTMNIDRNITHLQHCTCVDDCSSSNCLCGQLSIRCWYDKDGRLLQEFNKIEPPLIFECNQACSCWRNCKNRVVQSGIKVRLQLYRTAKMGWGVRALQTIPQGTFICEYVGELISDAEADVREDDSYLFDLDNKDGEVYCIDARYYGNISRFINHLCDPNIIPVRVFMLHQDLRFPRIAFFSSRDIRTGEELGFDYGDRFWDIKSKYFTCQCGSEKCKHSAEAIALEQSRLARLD
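AlphaScreen detection with an anti-monomethyl H3K9 antibody quantified product after a 2 h room-temperature reaction containing 500 nM biotinylated H3K9 peptide, 20 µM SAM and 20 nM enzyme, which had been preincubated 15 min with compound.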
Starred values were filed as active, the others as inactive; ? = inconclusive; nt = no result shown; [ ] = dose if it differs, or a comment. In the library only some 13% were active in any assay of this set; here they are far more common. Unless noted, calls come from the whole dose curve; as a rule, active = well fitted curve in the direction sought with a large enough effect; inconclusive = small, poorly fitted or top-dose-only effect, or another doubt; inactive = no such curve, though single readings can be large; an effect the other way counts as inactive or inconclusive.

SMILES | ALDH1A1 inh | LMNA splice mod | miR-21 reporter | JMJD2E inh | Sfp inh | G9a inh
CCc1ccc(C2NC(C(=O)O)CS2)cc1 (stereo not given) | ? | -2% | 3% | -3% | -12% | 3.5µM*
COc1cc(CN2CCN(S(=O)(=O)c3ccc(NC(C)=O)cc3)CC2)cc(OC)c1O | -9% | -6% | 0% | ? | -12% | 8.9µM*
Cc1ccc(OCCNc2ccc(C(F)(F)F)cc2[N+](=O)[O-])cc1 | 2% | -14% | -6% | 4% | 14% | -2%[59 µM]
O=C(Nc1ccc(-c2cn3c(n2)SCC3)cc1)c1ccc2ccccc2n1 | -4% | ? | 2% | -6% | -4% | -35%
COc1ccc(O[C@H]2C=C[C@@H](c3ccccc3)O[C@H]2COC(=O)CC/C(C)=N\O[C@@H](C)CN2CCCCc3nc(C)c(C)cc32)cc1 | 3%[13.5 µM] | nt | nt | nt | 6% | nt
N#Cc1cc[n+](CC(=O)c2ccc(NC(=O)c3ccccc3)cc2)cc1 | nt | nt | -26% | -10% | 9% | 71µM*
COc1ccc(S(=O)(=O)Nc2ccc3c(c2)OCCO3)cc1OC | nt | nt | -11% | nt | 13% | -2%
COc1ccc(Cl)cc1C(=O)NCC(=O)OCc1ccccc1 | nt | nt | nt | nt | nt | -30%
CCCN(C(=O)c1cn(C)c(=O)c2ccccc12)c1ccccc1C | nt | nt | 0% | nt | 5% | -13%
CC1(C)CC(=O)c2sc(NC(=O)CN3C(=O)CCC3=O)nc2C1 | ? | -3% | 3% | ? | 1% | ?
Cc1nc2sc(C(c3ccccc3)N3CCOCC3)c(O)n2n1 (stereo not given) | 5% | -8% | -3% | 4% | 12% | 22%[59 µM]
COc1ccc(-c2noc(CCC(=O)NCc3cccnc3)n2)cc1OC | -6% | 5% | -8% | 2% | -6% | 71µM*
Cc1oc2c(c1C(=O)Nc1ccccc1Br)C1=NCCN1C=N2 | nt | 9%[46 µM] | -1% | nt | nt | -2%[59 µM]
COc1ccc(OC)c(C(=O)CSc2nnnn2C)c1 | ? | 13% | -4% | 8% | ? | -47%
CC(C)Cc1nc(S(=O)(=O)c2ccc(Cl)cc2)c(N2CCOCC2)o1 | ? | 12% | 1% | -21% | 40µM* | ?
CCn1c(COc2ccc(Cl)cc2)nnc1SCc1ccc(C#N)cc1 | -7% | -16% | 7% | 6% | 12% | 40µM*
Cc1cccc(C)c1OCC(=O)NCC1COc2ccccc2O1 (stereo not given) | nt | nt | nt | nt | nt | 2%[12.7 µM]
c1ccc(C[n+]2csc3ccccc32)cc1 | 2.2µM* | 7% | -4% | ? | 18µM* | ?
COc1ccc(C(=O)O)cc1NC(=S)NC(=O)c1ccc(-c2ccc(Cl)cc2)o1 | ? | nt | -9% | ? | ? | 45µM*
Cc1ccc(NC(=O)c2ccc(F)c(S(=O)(=O)N3CCc4ccccc4C3)c2)cc1F | nt | -7%[46 µM] | 25% | nt | nt | 2%[59 µM]
CCOC(=O)c1noc2nc(C)n(CC(=O)Nc3cc(Cl)ccc3OC)c(=O)c12 | nt | ? | 2% | nt | nt | 14%[59 µM]
O=S1(=O)C2CC3C=CC2(O3)C(O)C(Cc2ccccc2)N1Cc1cccc(C(F)(F)F)c1 (stereo not given) | nt | nt | nt | nt | 4% | nt
CCCC(=O)N1CCN(c2ccc(NC(=S)NC(=O)c3cccc(C)c3)cc2)CC1 | 20µM* | 3%[46 µM] | 0% | -4% | -16% | ?
CCOc1cccc(C(=O)NC(=S)Nc2cccc(C)c2)c1 | 8.9µM* | ? | -32% | 1% | -7% | -15%[59 µM]
O=[N+]([O-])c1nn(-c2ccc3c(c2)OCCO3)n(O)c1=Nc1ccccc1 | 11µM* | ? | 22% | 1% | 1% | ?
SMILES | ALDH1A1 inh | LMNA splice mod | miR-21 reporter | JMJD2E inh | Sfp inh | G9a inh
CCOCC(=O)Nc1cccc(NC(C)=O)c1 | 5% | -7% | -6% | 4% | 15% | 4%[59 µM]
COc1cccc(Cn2c(=O)c(C)nc3cnc(N4CCN(C)CC4)nc32)c1 | ? | ? | nt | nt | 4% | 1%[0.501 µM]
Cc1nc(-c2ccccc2)sc1-c1ccc(SCC(=O)Nc2ccc(F)cc2F)nn1 | nt | nt | -13% | nt | nt | 4%[59 µM]
CCOc1ccc2c(c1)nc(SCC(=O)c1ccc(Br)s1)n2C | 18µM* | 12% | -10% | 0% | 32µM* | 40µM*
O=C1N/C(=C/c2ccc(N3CCCC3)cc2)C(=O)N1c1ccccc1 | -9% | 3% | -31% | -5% | 11% | -3%[59 µM]
COc1ccc(-c2nnc3n2N=C(c2c(OC)cccc2OC)CS3)cc1 | nt | nt | nt | nt | -10% | nt
C=CCc1ccc(OCCCNCc2ccccc2)c(OC)c1 | nt | nt | -3% | nt | -11% | nt
O=C(O)CCN1C(=O)/C(=C/c2ccc(-c3nc4ccccc4s3)o2)SC1=S | 3.5µM* | -5% | -13% | -12% | -21% | ?
Cc1ccc(Cl)cc1NC(=O)CSc1nc2ccccc2c2nc(-c3ccccc3)nn12 | nt | ? | -2% | nt | nt | 10%[59 µM]
CCN1CCN(C(c2ccccc2)c2c(O)cc(C)n(CCOC)c2=O)CC1 (stereo not given) | nt | ? | 3% | nt | nt | ?
Nc1nc(-c2ccc3c(c2)NC(=O)CO3)cs1 | 3.2µM* | -16% | -21% | -5% | ? | ?
Clc1ccccc1-c1nnc2sc(C3COc4ccccc4O3)nn12 (stereo not given) | 7.1µM* | ? | -13% | 7% | 18µM* | ?
Fc1ccc(/C=N/n2cnn(Cc3ccccc3Cl)c2=S)cc1 | 20µM* | 7%[46 µM] | -2% | -18% | 50µM* | 20µM*
Cc1c(Cl)cccc1NC(=O)C(=O)NCCc1csc(-c2cccc(F)c2)n1 | nt | -6%[46 µM] | 0% | nt | nt | -1%[59 µM]
O=C(Nc1nc(-c2ccc(Cl)cc2)cs1)c1cccnc1 | 0% | -4% | -7% | 1% | -7% | 40µM*
COc1cccc(NC(=O)CC2C(=O)OCCN2Cc2ccccc2)c1 (stereo not given) | nt | nt | -6% | nt | nt | -32%[59 µM]
Cc1ccc(CNC(=O)c2cc3cc(C)ccc3n2C)cc1 | nt | ? | 18% | nt | nt | ?
O=C(C[n+]1ccc(C(=O)N/N=C/c2ccc(OCc3ccccc3)cc2)cc1)c1ccccc1 | ? | 1% | -26% | 28µM* | ? | ?
Cc1cccc(/C=N/n2c(-c3cc(-c4ccccc4)n[nH]3)n[nH]c2=S)c1 | -7% | -10% | -37% | 5% | ? | 1.6µM*
O=C(CSc1nnc(Cn2c(=O)sc3ccccc32)n1-c1ccccc1)N1CCOCC1 | -2% | ? | -6% | -18% | 56µM* | 45µM*
